Screening data deposited in PubChem by The Scripps Research Institute Molecular Screening Center.
Rows were chosen to be rich in hits. Some 1.2% of all compounds tested hit in one or more screens of this group.
GLD-1 RNA inh – GLD-1/TGE RNA complex disruptors, primary screen, biochemical, fluorescence polarization; Female germline-specific tumor suppressor gld-1 (Caenorhabditis elegans), Q17339; purified GLD-1 + fluorescein TGE RNA; inhibition, % at 5.96 µM; 320,000 tested, 0.44% active; AID 2280, 2010;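 active = percent inhibition above a per-plate cutoff, the plate mean of test compounds plus 3 SD, cut at about 30% in these data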
Cardiac RTF inh – cardiac RTF calcium sensitivity inhibitors, primary screen, biochemical, IANBD-TnC fluorescence, EC70 calcium. IANBD-labeled cardiac RTF, Ca2+ fluorescence. Troponin I, cardiac muscle (Homo sapiens) + Troponin T, cardiac muscle (Homo sapiens) + …. AID 493244, 2011. inhibition, % at 7.15 µM. 340,000 tested, 0.12% active;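 active = inhibition above the mean inhibition of all tested compounds plus 3 SD, cut at about 17% in these data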;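 note: assay run at fixed EC70 calcium of 1.6 mM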
cardiac RTF act – cardiac RTF calcium sensitivity activators, primary screen, biochemical, IANBD-TnC fluorescence, EC20 calcium. Troponin I, cardiac muscle (Homo sapiens) + Troponin T, cardiac muscle (Homo sapiens) + …. IANBD-labeled TnC RTF fluorescence at EC20 calcium; 0% EC20 calcium, 100% full calcium. activation, % at 7.2 µM. 340,000 tested, 0.24% active. AID 493008, 2010;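 active = activation above the mean over all tested compounds plus 3 SD, cut at about 30% in these data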;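 note: rise in fluorescence read as greater calcium sensitivity of cardiac thin filaments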
E coli Lon inh – inhibitors of E. coli Lon protease, primary screen, biochemical, fluorescence polarization; P0A9M0; purified E. coli Lon protease; inhibition, % at 7.94 µM; 360,000 tested, 0.42% active; in the data active = inhibition above about 13%, passing the limit was not always enough
BCLXL inh – inhibitors of human Bcl-xL, primary screen, biochemical, fluorescence polarization, HTS. Bcl-2-like protein 1 (Homo sapiens), Q07817. 320,000 tested, 0.7% active. GST-Bcl-xL / FITC-Bim BH3 peptide fluorescence polarization. AID 2129, 2009. inhibition, % at 10.9 µM;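 active = inhibition above the mean of all tested compounds plus 3 SD, cutoff set per campaign, cut at about 30% in these data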;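 note: inhibitors lower millipolarization by displacing the labeled peptide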
Target sequence (Q07817 whole entry, looked up): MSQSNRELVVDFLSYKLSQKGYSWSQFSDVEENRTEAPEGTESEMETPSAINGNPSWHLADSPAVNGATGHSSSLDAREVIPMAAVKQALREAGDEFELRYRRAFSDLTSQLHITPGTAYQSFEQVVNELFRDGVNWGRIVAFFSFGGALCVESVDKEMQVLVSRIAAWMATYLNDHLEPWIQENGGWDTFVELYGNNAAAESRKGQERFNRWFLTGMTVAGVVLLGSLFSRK
GLD1 RNA confirm – GLD-1/TGE RNA binding inhibitors, retest, confirmation, biochemical, fluorescence polarization, triplicate; shares compounds with GLD-1 RNA inh; AID 2459, 2010; 550 tested, 10% active; GLD-1/FL-TGE RNA fluorescence polarization; inhibition, % at 5.96 µM;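 active = average inhibition across triplicates above the hit cutoff set in the primary screen, cut at about 32% in these data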
Large screens that a line does not name were inactive (follow-up assays come after a bar, where shown); ! = not active in a repeat.

CCOC(=O)c1c(N)n(Cc2ccco2)c2nc3ccccc3nc12	GLD-1 RNA inh 62.4, BCLXL inh 43.2
CCOc1cc(CNC(C)C(O)c2ccccc2)cc(Cl)c1OCC (centres undefined)	none
CC(C)Cc1nnc(NC(=O)CCC(=O)N2CCC3(CC2)OCCO3)s1	none
C=CCn1c(O)c(/C=C/C=Nc2ccccc2)c(=O)[nH]c1=O	none
Cc1ccc(S(=O)(=O)N[C@@H](CCCCN)C(=O)CCl)cc1	BCLXL inh 31.9
COCCOC(=O)c1c(N)n(Cc2ccccc2)c2nc3ccccc3nc12	none
CC(=NNC(=S)N1CC2CCC(CC2)C1)c1nccs1	none (no result: GLD-1 RNA inh, BCLXL inh)
O=C(O)C1CN2CCC1CC2 (centres undefined)	BCLXL inh 33
CCN(CC)c1ccc(/C=C2\C(=O)NC(=S)N(C)C2=O)o1	cardiac RTF act 53.4
Cc1cc(Cl)ccc1OC(C)C(=O)O (centres undefined)	Cardiac RTF inh 20.1
O=C1NC(=S)N(c2ccccc2)C(=O)/C1=C/c1ccco1	BCLXL inh 47.0
CN1Cc2c(c(C#N)c(N)n(C)c2=S)CC1(C)C	GLD-1 RNA inh 46, cardiac RTF act 50, E coli Lon inh 40, BCLXL inh 94 | GLD1 RNA confirm inactive
CC(C)C[C@H]1C(=O)N2CCCC2[C@]2(O)O[C@](NC(=O)[C@@H]3C=C4c5cccc6[nH]cc(c56)CC4N(C)C3)(C(C)C)C(=O)N12 (some centres undefined)	GLD-1 RNA inh 117, cardiac RTF act 31, BCLXL inh 152
N[C@@H](CCl)C(=O)O	none
CCOc1cccc(OCC)c2c(C)[n+](CC3CCCO3)c(C)c1-2 (centres undefined)	GLD-1 RNA inh 32, BCLXL inh 53
CCC1CN1P(=O)(Oc1ccc(Cl)cc1)N1CC1CC (centres undefined)	none (no result: GLD-1 RNA inh, BCLXL inh)
O=C1NC(=O)C(=Cc2ccc(N3CCOCC3)o2)C(=O)N1	cardiac RTF act 47
CCC1(C)OC(c2ccccc2)=C/C(=C/C=C2C(=O)NC(=O)NC2=O)O1 (centres undefined)	cardiac RTF act 123 (no result: GLD-1 RNA inh, BCLXL inh)
NC(=O)Cn1cc(C=C2C(=O)NC(=O)NC2=O)c2ccccc21	none (no result: GLD-1 RNA inh, BCLXL inh)
COc1cc2c(C(=O)O)c(C)n(C)c2cc1Br	none
O=C(c1ccc2nc(-c3ccco3)c(-c3ccco3)nc2c1)N1CCC2(CC1)OCCO2	BCLXL inh 52
O=C1NC(=O)N(c2cccc(Cl)c2)C(=O)/C1=C\c1ccc(Sc2nc3ccccc3[nH]2)o1	BCLXL inh 91
COCC(C)OC(=O)c1c(N)n(Cc2ccco2)c2nc3ccccc3nc12 (centres undefined)	GLD-1 RNA inh 38.6, BCLXL inh 34.1
O=c1[nH]c(=O)n(-c2cccc(F)c2)c(O)c1/C=C1\C=Nc2ccccc21	BCLXL inh 159.6
O=C(CCc1ccccc1)N1Cc2cc(-c3cccc(F)c3)ccc2-n2nncc2C1	none (no result: GLD-1 RNA inh, Cardiac RTF inh, cardiac RTF act, BCLXL inh)
O=C(c1ccc(CS(=O)(=O)c2ccccc2)o1)N1CCC2(CC1)OCCO2	none
COC(=O)C1=C(c2cc3ccccc3s2)C[C@@H]2CC[C@H]1N2C(=O)NCCS(C)=O (some centres undefined)	none
CC(=NCC1CCCO1)c1c(O)n(-c2ccc(C)cc2)c(=O)[nH]c1=O (centres undefined)	none
CN(C)CC1CSCCC1(O)c1ccc(Cl)cc1 (centres undefined)	none
CCCCn1c(O)c(C(CC)=Nc2ccc(OC)cc2OC)c(=O)[nH]c1=O	none
O=c1c2ccccc2nc(-c2ccco2)n1-c1ccccn1	none
O=c1[nH]c(=O)n(-c2ccccc2)c(O)c1/C=C/C=Nc1ccccc1	cardiac RTF act 78
O=c1[nH]c(=S)[nH]c(O)c1/C=C1/C=c2ccccc2=N1	BCLXL inh 68
O=C1NC(=O)N(c2ccccc2F)C(=O)/C1=C/c1ccc(Sc2nc3ccccc3[nH]2)o1	BCLXL inh 54
COc1ccc(N2C(=O)NC(=O)/C(=C\c3cn(C)c4ccccc34)C2=O)cc1	cardiac RTF act 523.3, BCLXL inh 34.4
CCn1cc(C=C2C(=O)NC(=O)NC2=O)c2ccccc21	BCLXL inh 136
N=C1c2ccccc2CN1NC(=O)c1ccc(F)cc1	none
O=c1[nH]c(=O)n(C2CCCCC2)c(O)c1/C=C/C=Nc1ccccc1	cardiac RTF act 55
O=C(c1cccn2c(=O)c3cc(Br)ccc3nc12)N1CCC2(CC1)OCCO2	none
COc1cc2c(C(=O)N3CCN(C)CC3)c(C)n(C)c2cc1Br	GLD-1 RNA inh 38, E coli Lon inh 20, BCLXL inh 40 | GLD1 RNA confirm inactive
COc1ccc(N2C(=O)/C(=C/c3ccc(N(C)C)o3)C(=O)NC2=S)cc1	cardiac RTF act 54.9
CN(C)[C@@H]1C(=O)C(C(N)=O)=C(O)[C@@]2(O)C(=O)C3=C(O)c4c(O)cccc4[C@@](C)(O)[C@H]3[C@H](O)[C@@H]12	GLD-1 RNA inh 93, Cardiac RTF inh 20!, BCLXL inh 153
CCOc1cccc(N2C(=O)/C(=C/c3ccco3)C(=O)NC2=S)c1	none
Cc1ccc(-n2c(O)c(/C=C/C=Nc3ccccc3)c(=O)[nH]c2=O)cc1	cardiac RTF act 39
Cc1cc(C)c(Cn2c(C(=O)O)c(C=O)c3ccccc32)c(C)c1	cardiac RTF act 64.2
O=c1[nH]c(=S)n(-c2ccc(Cl)cc2)c(O)c1C=Nc1ccc(N2CCOCC2)cc1	BCLXL inh 166
CCN(CC)c1ccc(C=C2C(=O)N(C)C(=S)N(C)C2=O)o1	none
COc1cccc(N2C(=O)/C(=C/c3ccc(C)o3)C(=O)NC2=S)c1	none
O=C1NC(=O)N(c2ccc3c(c2)OCO3)C(=O)/C1=C\c1ccc(-c2ccccc2C(=O)O)o1	none
Cc1ccc(S(=O)(=O)NCCC(=O)Nc2ccc(Cl)cc2C(=O)c2ccccc2)cc1	none
Cc1ccc2c(c1N)C(=O)c1ccccc1C2=O	BCLXL inh 47.4
CCn1c(O)c(C=Nc2ccc(N3CCOCC3)cc2)c(=O)n(CC)c1=S	cardiac RTF act 130
O=c1[nH]c(=S)n(C2CC2)c(O)c1C=NCCc1ccccc1	none (no result: Cardiac RTF inh, cardiac RTF act, E coli Lon inh)
CCOC(=O)c1cc(C(O)(C(=O)OC)C(F)(F)F)c(/N=C/N(C)C)o1 (centres undefined)	none
